Compounds with a hit are over-represented: about 28% of the library has one in this group of screens.
PLK1 PBD inh: Plk1 polo box domain binding inhibitors, primary screen, biochemical, fluorescence polarization; inhibition, %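 (tested at about 20 µM)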; Serine/threonine-protein kinase PLK1 (Homo sapiens), P53350; Plk1 PBD phosphopeptide binding; hit rate 0.13% among 97,000; in the data active = inhibition above about 34%, passing the limit was not always enough
CYP2C19 act: human CYP2C19 activators, primary screen, biochemical, luminescence | Cytochrome P450 2C19 (Homo sapiens), P33261 | recombinant CYP2C19, luciferin-H EGE luminescence; active compounds read high; 0 = fully inhibited enzyme, 1 = untreated enzyme | activation factor at 5 µM | 96,000 tested, under 10 active;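 active = activation factor of at least 2 at 5 µM in the primary screen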;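 note: 0 = wells with 2.5 mM tranylcypromine and 1 = vehicle-only wells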
PLK1 kinase inh: human PLK1 kinase inhibitors, primary screen, biochemical, TR-FRET; recombinant PLK1 kinase, TR-FRET peptide phosphorylation; inhibition, % at 10 µM; hit rate 0.53% among 97,000; AID 619, 2007;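 active = inhibition of 50% or more in the single-concentration screen; inactive = inhibition below 50%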;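 note: 0% = DMSO max control and 100% = H-89 dihydrochloride min control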
CYP2C9 inh: blockers of cytochrome P450 2C9 activity – biochemical, luminescence, ADME assay, primary screen; inhibition, % at 5 µM; AID 777, 2007; P11712; hit rate 20% among 96,000; CYP2C9 Supersomes, luciferin-H conversion;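 active = blocking of liver enzyme CYP2C9 beyond about 50% at 5 µM, limit read from the data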
Target sequence (P11712 whole entry, looked up): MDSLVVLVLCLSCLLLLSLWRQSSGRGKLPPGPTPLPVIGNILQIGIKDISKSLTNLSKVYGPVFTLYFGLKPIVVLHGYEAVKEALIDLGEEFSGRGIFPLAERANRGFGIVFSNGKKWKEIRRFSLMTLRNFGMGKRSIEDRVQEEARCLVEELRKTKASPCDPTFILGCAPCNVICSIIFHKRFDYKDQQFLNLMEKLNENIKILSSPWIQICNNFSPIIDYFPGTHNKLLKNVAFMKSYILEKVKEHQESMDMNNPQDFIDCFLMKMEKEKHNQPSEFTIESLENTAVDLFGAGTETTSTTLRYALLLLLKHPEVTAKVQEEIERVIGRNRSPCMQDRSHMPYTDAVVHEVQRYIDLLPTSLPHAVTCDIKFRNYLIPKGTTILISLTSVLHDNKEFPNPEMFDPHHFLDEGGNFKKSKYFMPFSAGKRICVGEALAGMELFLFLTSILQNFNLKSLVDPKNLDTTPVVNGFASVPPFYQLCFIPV
CYP2C9 activ: human CYP2C9 activators, primary screen, biochemical, luminescence; activation factor at 5 µM; recombinant CYP2C9, luciferin-H conversion; active compounds read high; factor 1 = untreated enzyme, 0 = blocked; Cytochrome P450 2C9 (Homo sapiens), P11712; hit rate 1.4% among 96,000;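 active = activation factor of 2 or more for CYP2C9 at a 5 µM dose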;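 note: 0 = sulfaphenazole-blocked wells and 1 = vehicle-only wells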
CYP2C19 inhib: blockers of cytochrome P450 2C19 activity – biochemical, luminescence, ADME assay, primary screen; P33261; CYP2C19 Supersomes, luciferin-H EGE luminescence, 30 min; inhibition, % at 5 µM; hit rate 21% among 96,000; AID 778, 2007;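 active = CYP2C19 inhibition above a set limit at 5 µM in the primary screen, cut at about 50% in these data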;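 note: plate controls were negative control wells for no effect and 2.5 mM tranylcypromine positive control for full effect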
Starred values were filed as active, the others as inactive; nt = not tested or not shown.

SMILES	PLK1 PBD inh	CYP2C19 act	PLK1 kinase inh	CYP2C9 inh	CYP2C9 activ	CYP2C19 inhib
c1coc(CNc2c3c(nc4ncnn24)CCCC3)c1	nt	0.9	nt	13	0.9	10
CC(Oc1ccc(Cl)cc1Cl)c1nc(-c2ccc(NC(=O)c3cccnc3)cc2)no1 (stereo not drawn)	7	0.4	-6	96*	0	64*
Cn1c(=O)c2c(nc(CN3CCN(c4ccc(F)cc4)CC3)n2Cc2ccccc2F)n(C)c1=O	-27	1.1	-10	-17	1.2	-8
CNC(=O)CSc1nnnn1-c1cc(C)ccc1C	8	nt	-12	nt	nt	nt
CC(c1ccco1)N(C(=O)C12CC3(C)CC(C)(CC(C)(C3)C1)C2)c1ccccn1 (stereo not drawn)	-2	0.9	-12	1	1	12
Cc1ccc(NC(=O)COS(=O)c2ccc(C)cc2)cc1 (stereo not drawn)	-5	0.7	-19	44	0.6	32
Cc1cc(C)n(C(=O)c2ccc(S(=O)(=O)N3CCOCC3)cc2)n1	-24	1.1	-1	53*	0.5	-12
COc1ccc(OC)c(/C=N/c2oc(-c3ccco3)c(-c3ccco3)c2C#N)c1	-33	1.1	-18	36	0.6	-13
COc1ccccc1C1(CC(=O)Nc2nccs2)CCOC(C(C)C)C1 (stereo not drawn)	-23	0.1	9	67*	0.3	92*
Cc1onc(-c2ccccc2Cl)c1C(=O)Nc1cnn(Cc2ccccc2)c1	nt	0.9	nt	37	0.6	9
Fc1ccc(NC(=S)N2CCCc3ccccc32)cc1	-20	0.6	-2	7	0.9	40
CC(C)C1N=C2c3ccccc3N=C(SCC(=O)NCCc3ccc(S(N)(=O)=O)cc3)N2C1=O (stereo not drawn)	nt	1.2	nt	-5	1.1	-19
O=C(Nc1scc(-c2ccccc2)c1C(=O)O)c1ccco1	-1	0.9	-4	12	0.9	12
CCn1c(CNc2ccc(F)cc2)nnc1SCC(=O)Nc1ccc(OC)cc1	2	nt	-6	nt	nt	nt
Cc1ccc(NC(=O)COc2ccc3oc4c(c3c2)CCCC4)nc1	18	0.7	-9	55*	0.4	31
O=C(NCCN1CCOCC1)c1ccncc1	-1	0.2	3	15	0.9	81*
CCOC(=O)c1c(NC(=O)c2ccco2)sc2c1CCCCC2	19	0.6	-11	78*	0.2	38
COc1ccc(-c2noc(CN(C(=O)C(C)(C)C)C(C)C)n2)cc1	25	0.2	9	57*	0.4	81*
Cc1ccc(-c2nnc(SCC(=O)Nc3ccccc3F)o2)cc1	24	0.8	-4	37	0.6	24
O=c1oc2ccc(Br)cc2cc1-c1nc2ccccc2o1	4	1	-7	10	0.9	4
Cc1cc(=O)[nH]c(SCc2cc(=O)n3nc(C)sc3n2)n1	-17	1.2	-16	-13	1.1	-15
CCNC(=O)NC(=O)C(C)SCc1ccccc1C (stereo not drawn)	-24	0.3	-11	44	0.6	67*
Cc1cc2ncn(C(=O)c3c(-c4c(Cl)cccc4Cl)noc3C)c2cc1C	24	0.3	-12	69*	0.3	72*
N#Cc1c(NCCCO)nc(-c2ccco2)c2c1CCCC2	-8	0.4	0	92*	0.1	61*
CCc1c(C)sc(NC(=O)c2cc(-c3ccco3)on2)c1C#N	2	1.1	-18	-9	1.1	-6
SMILES	PLK1 PBD inh	CYP2C19 act	PLK1 kinase inh	CYP2C9 inh	CYP2C9 activ	CYP2C19 inhib
O=C(C1CC1)N1CCN=C1SCc1cccc(F)c1	nt	0.1	nt	27	0.7	90*
COc1cc(S(=O)(=O)Nc2ccccc2)ccc1NC=O	-10	0.7	-4	-63	1.6	27
CCCC12CN3CC(C)(CN(C1)C3c1ccc(OC)cc1)C2=O (stereo not drawn)	34	0.8	-7	14	0.9	18
CCOc1cc(NC(=S)NCC(C)C)c(OCC)cc1NC(=O)c1cccs1	-25	1	-3	8	0.9	2
O=C(CCC(=O)c1cccs1)Nc1ccc(F)c(F)c1F	-1	0.3	6	-4	1	66*
Cc1nc(Oc2ccccc2)c2oc3ccccc3c2n1	-2	0.4	-10	20	0.8	57*
Cc1occc1C(=O)NC(C)c1ccc2c(c1)OCO2 (stereo not drawn)	-2	0.4	1	-3	1	62*
O=C(Nc1ccc(Cl)cc1)c1ccncc1	5	0.1	-6	49	0.5	90*
Clc1cccc(Cl)c1COc1ccccn1	-12	0.5	-5	37	0.6	52*
CC(CCc1ccco1)NC(=O)c1cc2c(-c3ccccc3F)nn(C)c2s1 (stereo not drawn)	0	0.2	-2	93*	0.1	78*
Cc1ccccc1N1C(=O)C(Cl)=C(N2CCN(c3ccccc3)CC2)C1=O	3	0.8	4	17	0.8	16
Cc1ccc(CSc2nnc(-c3ccccc3N)c(=O)[nH]2)cc1	-9	0.8	2	92*	0.1	15
Cc1ccc(NS(=O)(=O)c2ccc(NS(=O)(=O)c3cccs3)cc2)cc1	32	0.5	-2	87*	0.1	50
CCOC(=O)Cc1nnc(NC(=O)C(CC)Sc2nnc3c4ccccc4n(C)c3n2)s1 (stereo not drawn)	2	0.5	-12	94*	0.1	48
O=S(=O)(Cc1ccc(Cl)cc1)CC(O)COCc1ccccc1 (stereo not drawn)	-10	0.6	-8	25	0.7	40
COc1ccc(CC(=O)N2CCN=C2SC)cc1	-8	0.6	-7	4	1	41
Clc1ccc(OCCn2ccnc2)c2ccccc12	-24	0	-5	91*	0.1	97*
Cc1ccc(S(=O)(=O)N2CCCC2C(=O)Nc2nccs2)cc1 (stereo not drawn)	18	0.4	-6	61*	0.4	60*
Cc1cccc(NCc2ccccc2O)c1C	-23	0	-7	61*	0.4	96*
CCCCOC1(c2ccccc2)NC(=S)NN=C1c1ccccc1 (stereo not drawn)	2	0.2	-10	95*	0.1	79*
CC1CCCCC1NC(=O)C1CCN(C(=O)c2sccc2-n2cccc2)CC1 (stereo not drawn)	nt	0.8	nt	7	0.9	20

Bioassay records (PubChem BioAssay)
